Test [1] has as its target Retinoic acid receptor RXR-alpha (Homo sapiens) (UniProt P19793). Kind of test: ATG_RXRa_TRANS: Attagene TRANS-FACTORIAL HepG2 Assay for human Retinoid X Receptor alpha (RXRa) (AID 2283012; active = hit-call score of the fitted dose curve at least 0.9, where 1 is the maximum). The method, boiled down: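 Cells (HepG2) carried transiently transfected GAL4-responsive reporter units. Following a 24 h chemical incubation, reporter mRNA induction was read via RT-PCR fragment analysis; DMSO served as negative control and baseline.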

Test [2] addresses human Retinoid X Receptor beta (RXRb), RXRB (gene 6257) (UniProt P28702). Kind of test: ATG_RXRb_TRANS: Attagene TRANS-FACTORIAL HepG2 Assay for human Retinoid X Receptor beta (RXRb) (AID 2283013; active = hit-call score of the fitted dose curve at least 0.9, where 1 is the maximum). The method in brief: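 Multiplexed TRANS reporter assay in HepG2; 24 h dosing; reporter mRNA by RT-PCR/CE fluorescence; gain-of-signal relative to DMSO.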
Test [3] addresses human Thyroid Receptor alpha (THRa1), THRA (gene 7067) (UniProt P10827). Briefly: ATG_THRa1_TRANS: Attagene TRANS-FACTORIAL HepG2 Assay for human Thyroid Receptor alpha (THRa1) (AID 2283014; active = hit-call score of the fitted dose curve at least 0.9, where 1 is the maximum). The method in brief:
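HepG2 cells transiently transfected with chimeric NR-Gal4 and GAL4-UAS reporter units, dosed 24 h. Reporter mRNA quantified by RT-PCR, fluorescent labeling, HpaI digestion and capillary electrophoresis; gain-of-signal fit versus DMSO.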

Read-out in test [4]: E-selectin (Homo sapiens) (UniProt P16581)
Briefly: BSK_3C_Eselectin: BioMAP Diversity Plus: 3C Assay for Eselectin Biomarker Activity (AID 2283015).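 Note: cell surface E-selectin protein quantified by ELISA 24 h after dosing.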 The following applies: primary human endothelial cells (HUVEC); actives raise or lower the signal. The method, boiled down: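 Primary human umbilical vein endothelial cells (3C system), read 24 h after compound addition; E-selectin measured by ELISA. Bidirectional curve fitting against DMSO baseline; cytotoxicity by parallel SRB total-protein staining.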

Read-out in test [5]: Interleukin-1 alpha (IL1a), IL1A (gene 3552)
Briefly: BSK_BE3C_IL1a: BioMAP Diversity Plus: BE3C Assay for Interleukin-1 alpha (IL1a) Biomarker Activity (AID 2283016). The following applies: primary human bronchial epithelial cells; actives raise or lower the signal. The method in brief: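 Cultures of primary human bronchial epithelial cells receive test chemical. After 24 h, IL-1a is quantified by ELISA, while parallel wells are fixed in TCA and SRB-stained for total protein. Changes in either direction are fitted relative to DMSO.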

Read-out in test [6]: Monocyte Chemoattractant Protein-1 (MCP1), CCL2 (gene 6347)
Briefly: BSK_3C_MCP1: BioMAP Diversity Plus: 3C Assay for Monocyte Chemoattractant Protein-1 (MCP1) Biomarker Activity (AID 2283017). The following applies: primary human endothelial cells (HUVEC); actives raise or lower the signal. The method, boiled down:
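Human umbilical vein endothelial cells (3C system) exposed to chemicals for 24 h; MCP-1 quantified by ELISA against the DMSO baseline with bidirectional fitting, and parallel SRB staining used to assess cytotoxicity.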

Read-out in test [7]: Monocyte Chemoattractant Protein-1 (MCP1), CCL2 (gene 6347)
Briefly: BSK_4H_MCP1: BioMAP Diversity Plus: 4H Assay for Monocyte Chemoattractant Protein-1 (MCP1) Biomarker Activity (AID 2283018). The following applies: primary human endothelial cells (HUVEC); actives raise or lower the signal. The method in brief:
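Readout: MCP-1 ELISA on compound-treated HUVEC, sampled 24 h post-dosing. Baseline and negative control DMSO; bidirectional fit. Overt toxicity checked alongside by sulforhodamine B protein staining at time of biomarker measurement.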

Read-out in test [8]: Human Leukocyte Antigen - DR isotype (HLADR), HLA-DRA (gene 3122)
Kind of test: BSK_3C_HLADR: BioMAP Diversity Plus: 3C Assay for Human Leukocyte Antigen - DR isotype (HLADR) Biomarker Activity (AID 2283019).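 Note: ELISA of cell-surface HLA-DR on HUVEC 24 h after dosing.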 To be noted: primary human endothelial cells (HUVEC); actives raise or lower the signal. The method, boiled down:
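HUVEC monoculture, HLA-DR measured by ELISA 24 h after chemical dosing. Fitted bidirectionally against DMSO baseline; parallel SRB staining assessed cytotoxicity, with 3C proliferation read by SRB at 48 h.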

Read-out in test [9]: Interleukin-8 (IL8), CXCL8 (gene 3576)
Kind of test: BSK_3C_IL8: BioMAP Diversity Plus: 3C Assay for Interleukin-8 (IL8) Biomarker Activity (AID 2283020). To be noted: primary human endothelial cells (HUVEC); actives raise or lower the signal. The method in brief:
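Human vascular endothelial cells (umbilical vein) in the 3C system; IL-8 level detected by ELISA at 24 h post-dose, with DMSO as baseline.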

Test [10] can be described thus: BSK_3C_SRB: Viability Assessment in the BioMAP Diversity Plus: 3C Assay (AID 2283023).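 Note: fitted both ways against DMSO so a hit may be signal rise or drop.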 The following applies: primary human endothelial cells (HUVEC). The method, boiled down: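 Human umbilical vein endothelial cells in the 3C system, treated 24 h. Total protein measured by 0.1% sulforhodamine B staining after 10% TCA fixation, read at 560 nm; bidirectional fit versus DMSO.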

Read-out in test [11]: Matrix Metallopeptidase 1 (MMP1), MMP1 (gene 4312)
Briefly: BSK_BE3C_MMP1: BioMAP Diversity Plus: BE3C Assay for Matrix Metallopeptidase 1 (MMP1) Biomarker Activity (AID 2283024). To be noted: primary human bronchial epithelial cells; actives raise or lower the signal. The method, boiled down:
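Dose cells, wait 24 h, run MMP1 ELISA; cells are human bronchial epithelial primaries. Both increases and decreases relative to DMSO counted.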

Read-out in test [12]: Pselectin, SELP (gene 6403)
Briefly: BSK_4H_Pselectin: BioMAP Diversity Plus: 4H Assay for Pselectin Biomarker Activity (AID 2283026). To be noted: primary human endothelial cells (HUVEC); actives raise or lower the signal. The method, boiled down: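 Human vascular endothelium from umbilical vein; P-selectin measured by ELISA at 24 h post-dose, with cytotoxicity checked by sulforhodamine B total-protein staining in parallel cultures (0.1% SRB after 10% TCA fixation, read at 560 nm).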

The nature of test [13]: BSK_4H_SRB: Viability Assessment in the BioMAP Diversity Plus: 4H Assay (AID 2283027).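 Note: cells exposed to compound for 24 h before staining.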 The following applies: primary human endothelial cells (HUVEC). The method in brief:
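Absorbance at 560 nm of SRB-stained total protein served as the viability read-out in confluent primary human umbilical vein endothelium 24 h after chemical treatment. Curves were fitted bidirectionally against DMSO as negative control.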

A short description of test [14]: BSK_BE3C_SRB: Viability Assessment in the BioMAP Diversity Plus: BE3C Assay (AID 2283028). To be noted: primary human bronchial epithelial cells. The method in brief:
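Human bronchial epithelial primary cells in confluent culture, 24 h after chemical dosing; total protein by 0.1% SRB staining after 10% TCA fixation, read at 560 nm. Bidirectional fitting versus DMSO baseline.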

Read-out in test [15]: Thrombomodulin, THBD (gene 7056)
Kind of test: BSK_3C_Thrombomodulin: BioMAP Diversity Plus: 3C Assay for Thrombomodulin Biomarker Activity (AID 2283029). To be noted: primary human endothelial cells (HUVEC); actives raise or lower the signal. The method in brief:
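Thrombomodulin ELISA, human primary HUVEC, 24 h post-dose; data fitted in both directions relative to DMSO.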

Read-out in test [16]: Urokinase-type plasminogen activator receptor (uPAR), PLAUR (gene 5329)
Kind of test: BSK_4H_uPAR: BioMAP Diversity Plus: 4H Assay for Urokinase-type plasminogen activator receptor (uPAR) Biomarker Activity (AID 2283030). The following applies: primary human endothelial cells (HUVEC); actives raise or lower the signal. The method in brief: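 Human umbilical vein endothelial cells in the 4H system, 24 h after chemical dosing. Cell-surface uPAR measured by ELISA, fitted in both directions versus DMSO; cytotoxicity checked by SRB total protein in parallel cultures.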

Read-out in test [17]: Vascular endothelial growth factor receptor 2 (Homo sapiens) (UniProt P35968)
Kind of test: BSK_4H_VEGFRII: BioMAP Diversity Plus: 4H Assay for Vascular endothelial growth factor receptor 2 (VEGFR2) Biomarker Activity (AID 2283031). To be noted: primary human endothelial cells (HUVEC); actives raise or lower the signal. The method, boiled down:
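Primary human umbilical vein endothelial cells (4H system), 24 h exposure; cell-surface VEGFR2 measured by ELISA. Bidirectional fitting versus DMSO; cytotoxicity checked in parallel by SRB total-protein staining.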

Read-out in test [18]: Human Leukocyte Antigen - DR isotype (HLADR), HLA-DRA (gene 3122)
Briefly: BSK_BE3C_HLADR: BioMAP Diversity Plus: BE3C Assay for Human Leukocyte Antigen - DR isotype (HLADR) Biomarker Activity (AID 2283032). To be noted: primary human bronchial epithelial cells; actives raise or lower the signal. The method, boiled down: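 Signal came from an ELISA for HLA-DR in human bronchial epithelial primary cells harvested 24 h after treatment; gain- and loss-of-signal fitting used DMSO controls as reference.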

Test [19] deals with human Vitamin D Receptor (VDR), VDR (gene 7421) (UniProt P11473). Kind of test: ATG_VDR_TRANS: Attagene TRANS-FACTORIAL HepG2 Assay for human Vitamin D Receptor (VDR) (AID 2283022; active = hit-call score of the fitted dose curve at least 0.9, where 1 is the maximum). The method in brief:
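HepG2 cells were transiently transfected with GAL4-UAS reporter units and a chimeric VDR-Gal4 construct, then dosed for 24 hours. Reporter mRNA was quantified by RT-PCR, fluorescent labeling, HpaI digestion and capillary electrophoresis; gain of signal analysed vs DMSO.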

Read-out in test [20]: Monokine induced gamma interferon (MIG), CXCL9 (gene 4283)
Kind of test: BSK_3C_MIG: BioMAP Diversity Plus: 3C Assay for Monokine induced gamma interferon (MIG) Biomarker Activity (AID 2283021). The following applies: primary human endothelial cells (HUVEC); actives raise or lower the signal. The method, boiled down: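 After 24 h of treatment, human umbilical vein endothelial cultures (3C system) had their MIG biomarker level determined by ELISA, with DMSO serving as negative control.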

The structures appear in SMILES notation. Inconclusive results are not listed. Activity calls are given as the source filed them. Rule for the calls, unless noted: active = hit-call score of the fitted dose curve at least 0.9, where 1 is the maximum; inactive = score below 0.9.

E-selectin (Homo sapiens), sequence (P16581 whole entry, looked up): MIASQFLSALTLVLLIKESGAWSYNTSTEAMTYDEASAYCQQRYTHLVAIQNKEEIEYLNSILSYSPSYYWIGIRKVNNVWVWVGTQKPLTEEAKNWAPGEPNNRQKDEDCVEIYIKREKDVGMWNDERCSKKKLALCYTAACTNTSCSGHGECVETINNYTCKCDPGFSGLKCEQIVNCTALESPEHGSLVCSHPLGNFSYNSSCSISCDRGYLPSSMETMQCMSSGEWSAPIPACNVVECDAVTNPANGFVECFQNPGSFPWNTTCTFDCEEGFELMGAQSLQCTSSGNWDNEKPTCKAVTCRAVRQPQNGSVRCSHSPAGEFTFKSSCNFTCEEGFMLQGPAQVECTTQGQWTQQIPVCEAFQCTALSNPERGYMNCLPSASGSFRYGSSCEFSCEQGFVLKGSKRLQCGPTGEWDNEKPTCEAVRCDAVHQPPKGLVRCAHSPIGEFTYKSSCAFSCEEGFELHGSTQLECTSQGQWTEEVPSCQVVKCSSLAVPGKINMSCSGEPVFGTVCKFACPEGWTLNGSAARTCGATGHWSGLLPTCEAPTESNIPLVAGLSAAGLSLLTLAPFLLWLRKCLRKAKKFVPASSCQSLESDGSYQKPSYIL
human Retinoid X Receptor beta (RXRb), RXRB (gene 6257), sequence (P28702 whole entry, looked up): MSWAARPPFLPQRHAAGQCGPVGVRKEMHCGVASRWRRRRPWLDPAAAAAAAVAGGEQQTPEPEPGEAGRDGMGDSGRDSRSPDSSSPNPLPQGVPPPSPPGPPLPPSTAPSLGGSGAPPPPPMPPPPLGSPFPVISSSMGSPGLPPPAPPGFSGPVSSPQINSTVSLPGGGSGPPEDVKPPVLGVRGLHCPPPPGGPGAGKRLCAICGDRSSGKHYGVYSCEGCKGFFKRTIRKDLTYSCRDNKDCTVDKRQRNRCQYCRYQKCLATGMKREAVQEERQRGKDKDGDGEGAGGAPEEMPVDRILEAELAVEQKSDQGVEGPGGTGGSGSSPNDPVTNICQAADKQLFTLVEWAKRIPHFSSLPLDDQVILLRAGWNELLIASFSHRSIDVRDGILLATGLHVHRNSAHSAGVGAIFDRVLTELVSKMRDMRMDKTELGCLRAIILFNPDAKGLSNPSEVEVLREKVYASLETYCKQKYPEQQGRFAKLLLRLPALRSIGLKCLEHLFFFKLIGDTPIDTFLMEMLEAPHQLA
human Vitamin D Receptor (VDR), VDR (gene 7421), sequence (P11473 whole entry, looked up, the tested form may be a part): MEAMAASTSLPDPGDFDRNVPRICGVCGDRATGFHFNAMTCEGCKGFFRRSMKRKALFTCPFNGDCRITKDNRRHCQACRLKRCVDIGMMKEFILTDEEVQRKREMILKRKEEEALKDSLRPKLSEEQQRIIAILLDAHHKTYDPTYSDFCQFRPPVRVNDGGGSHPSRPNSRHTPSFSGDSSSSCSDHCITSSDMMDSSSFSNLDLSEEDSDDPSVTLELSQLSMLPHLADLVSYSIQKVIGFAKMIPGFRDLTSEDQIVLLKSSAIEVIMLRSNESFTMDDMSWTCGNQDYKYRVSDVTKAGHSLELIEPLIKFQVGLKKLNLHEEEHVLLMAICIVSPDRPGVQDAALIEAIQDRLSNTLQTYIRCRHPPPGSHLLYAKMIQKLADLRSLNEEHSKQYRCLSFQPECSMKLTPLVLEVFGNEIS
Retinoic acid receptor RXR-alpha (Homo sapiens), sequence (P19793 whole entry, looked up, the tested form may be a part): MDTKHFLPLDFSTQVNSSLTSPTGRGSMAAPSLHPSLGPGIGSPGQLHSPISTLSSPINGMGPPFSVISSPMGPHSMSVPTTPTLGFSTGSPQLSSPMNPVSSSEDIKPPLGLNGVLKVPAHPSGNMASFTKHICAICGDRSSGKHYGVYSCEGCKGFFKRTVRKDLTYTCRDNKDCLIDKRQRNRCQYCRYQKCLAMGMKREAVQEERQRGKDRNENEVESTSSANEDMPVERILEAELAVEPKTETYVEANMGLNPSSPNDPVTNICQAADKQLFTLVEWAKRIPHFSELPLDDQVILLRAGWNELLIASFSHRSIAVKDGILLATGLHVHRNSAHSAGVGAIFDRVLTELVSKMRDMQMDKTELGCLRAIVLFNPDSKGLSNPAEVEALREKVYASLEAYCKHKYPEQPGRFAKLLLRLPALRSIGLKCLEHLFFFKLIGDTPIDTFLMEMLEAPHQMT
human Thyroid Receptor alpha (THRa1), THRA (gene 7067), sequence (P10827 whole entry, looked up, the tested form may be a part): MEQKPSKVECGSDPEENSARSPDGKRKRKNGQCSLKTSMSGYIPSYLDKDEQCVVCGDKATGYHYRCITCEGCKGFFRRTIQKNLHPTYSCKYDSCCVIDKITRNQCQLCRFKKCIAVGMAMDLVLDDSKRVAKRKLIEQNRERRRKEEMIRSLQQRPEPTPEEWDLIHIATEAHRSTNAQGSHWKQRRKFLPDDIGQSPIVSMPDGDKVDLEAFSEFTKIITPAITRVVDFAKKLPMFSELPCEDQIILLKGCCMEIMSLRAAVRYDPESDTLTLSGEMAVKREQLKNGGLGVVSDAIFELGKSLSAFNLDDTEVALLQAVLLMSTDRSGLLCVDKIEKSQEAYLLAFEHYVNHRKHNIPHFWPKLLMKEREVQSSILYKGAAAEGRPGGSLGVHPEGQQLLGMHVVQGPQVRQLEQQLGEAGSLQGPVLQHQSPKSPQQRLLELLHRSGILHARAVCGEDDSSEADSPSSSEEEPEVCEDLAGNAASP

For `CCc1c(C)cc(N)c(CC)c1N`, the compound was classed as inactive in test [1], in test [2], in test [3], in [4], in [5] and in [6]. Besides, the result in [7], in test [8], in [9], in test [10], in test [11] and in [12] was inactive. In addition, the outcome in test [13], in test [14], in test [15], in test [16], in test [17] and in test [18] was inactive.

Turning to `CCCCCCCCCOC(C)=O`, the compound was classed as inactive in test [1], in [2], in test [3] and in test [19].

Take `COc1cc(C(C)(C)C)c(O)c(C(C)(C)C)c1`: the concentration at half-maximal activity (AC50) is 15.4 µM (active) in test [1] and 0.745 µM (active) in [2]. For the same compound, the compound was called inactive in test [3] and in [19].

With `C=O`, the compound was called inactive in test [1], in test [2], in [3] and in test [19].

Turning to `C[C@H]1C[C@@H]2[C@H]([C@@H](O)C[C@@]3(C)[C@H]2CC[C@]3(O)C(=O)CO)[C@@]2(C)C=CC(=O)C=C12`, the compound was classed as inactive in test [1], in test [2], in test [3], in test [4], in test [5] and in test [6]. Moreover, the outcome in test [7], in test [8], in test [9], in test [10], in [11] and in [12] was inactive. Also, the outcome in test [13], in test [14], in test [15], in test [16] and in [17] was inactive.

For `CCCCNC(=O)NS(=O)(=O)c1ccc(C)cc1`, the compound was called inactive in [1], in test [2] and in test [3].

In the case of `COC(=O)c1ccc(C)cc1`, the outcome in test [1], in test [3], in test [4], in [5], in test [6] and in test [7] was inactive. Besides, the result in [8], in test [9], in test [20], in test [19], in test [10] and in test [11] was inactive. The result in test [12], in test [13], in test [14], in [15], in [16] and in [17] was inactive. Further, the AC50 in test [2] is 14.3 µM (active).

For `O=C(Oc1ccccc1)c1ccc(O)cc1`, the compound was called inactive in test [1], in test [2], in [3] and in test [19].

For the compound `CCCc1c(OCCCOc2ccc(OCC(=O)O)cc2)ccc(C(C)=O)c1O`, the compound was classed as inactive in [1], in test [3] and in test [19]. Further, in test [2], the AC50 is 8.03 µM (active).

Consider `NC(=O)NC1NC(=O)NC1=O` (stereo not given), for which the result in [1], in [2] and in [3] was inactive.

Consider `C=C(C)C(=O)Nc1ccc(Cl)c(Cl)c1`, for which the outcome in test [1], in [3] and in [19] was inactive. The AC50 in [2] was 41 µM (active).

Regarding `c1ccc2[nH]ccc2c1`, the result in [1], in test [2] and in [3] was inactive.

Consider `COC(C)CCO` (stereo not given), for which the AC50 in test [1] is 53.7 µM (active); in test [2], 4.07 µM (active). In addition, the result in [3] and in test [19] was inactive.

For the compound `Nc1cc([N+](=O)[O-])ccc1Cl`, the result in test [1], in test [2], in test [3], in test [4], in test [5] and in test [6] was inactive. Besides, the result in test [7], in test [8], in [9], in [19], in [10] and in test [11] was inactive. Also, the result in test [12], in [13], in test [14], in test [15], in test [16] and in test [17] was inactive. In addition, the outcome in [18] was inactive.

One may read the AC50 as the concentration at which the activity in the assay is half-maximal.

The values above are taken from PubChem BioAssay (EPA / NIEHS).
